Structures are written as SMILES. For some of these results: Entries with a potency or affinity are not part of this list.

In test [1] the target is Protein translocase subunit SecA (Escherichia coli (strain K12)) (UniProt P10408). Description: Assay to Identify E. coli SecA ATPase Inhibitors. The conditions noted are these: 30 µM. The arrangement: scale not given: direction of the effect not stated beside the values. The class given is functional.
Test [2] addresses T1, Ubiquitin-activating enzyme e1, putative (Leishmania donovani (strain BPK282A1)) (UniProt E9BSI1).
T1 sequence (whole entry): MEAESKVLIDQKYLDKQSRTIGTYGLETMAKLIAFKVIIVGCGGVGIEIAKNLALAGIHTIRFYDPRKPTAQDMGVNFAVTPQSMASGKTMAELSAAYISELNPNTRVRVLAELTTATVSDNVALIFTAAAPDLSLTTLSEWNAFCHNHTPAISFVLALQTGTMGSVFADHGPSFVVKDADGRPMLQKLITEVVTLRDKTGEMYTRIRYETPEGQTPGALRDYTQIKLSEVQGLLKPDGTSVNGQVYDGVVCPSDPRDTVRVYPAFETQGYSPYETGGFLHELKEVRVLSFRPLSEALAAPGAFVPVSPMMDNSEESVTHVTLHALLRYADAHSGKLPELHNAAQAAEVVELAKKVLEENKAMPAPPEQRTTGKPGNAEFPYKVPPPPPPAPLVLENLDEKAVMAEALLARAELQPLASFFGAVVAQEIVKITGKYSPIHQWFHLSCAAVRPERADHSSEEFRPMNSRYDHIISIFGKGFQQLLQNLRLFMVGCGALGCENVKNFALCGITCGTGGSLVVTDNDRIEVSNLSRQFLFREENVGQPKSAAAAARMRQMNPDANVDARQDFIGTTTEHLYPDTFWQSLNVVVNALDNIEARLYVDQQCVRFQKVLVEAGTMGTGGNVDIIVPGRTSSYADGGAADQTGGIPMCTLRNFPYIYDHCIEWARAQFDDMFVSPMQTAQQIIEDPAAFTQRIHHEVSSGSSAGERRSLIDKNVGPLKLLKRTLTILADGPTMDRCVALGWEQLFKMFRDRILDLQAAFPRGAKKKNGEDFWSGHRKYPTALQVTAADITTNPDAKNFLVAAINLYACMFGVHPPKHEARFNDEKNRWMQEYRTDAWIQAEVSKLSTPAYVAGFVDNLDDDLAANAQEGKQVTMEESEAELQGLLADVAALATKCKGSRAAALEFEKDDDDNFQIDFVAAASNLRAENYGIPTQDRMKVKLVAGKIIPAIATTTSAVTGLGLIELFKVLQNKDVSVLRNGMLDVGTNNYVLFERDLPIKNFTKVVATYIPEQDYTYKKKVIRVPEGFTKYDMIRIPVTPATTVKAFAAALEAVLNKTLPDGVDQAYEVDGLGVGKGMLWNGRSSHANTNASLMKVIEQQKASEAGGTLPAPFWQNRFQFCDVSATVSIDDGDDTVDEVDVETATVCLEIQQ
Description: Leishmania donovani Ubiquitin Activating Enzyme (LdE1). The class given is functional. The arrangement: scale not given: direction of the effect not stated beside the values. The conditions noted are these: 30 µM.

Test [3] deals with AMP-activated protein kinase, AMPK (Homo sapiens) (UniProt P54646+O43741+P54619+Q9UGJ0+Q9Y478+Q13131+Q9UGI9). Description: AMP-dependent Kinase enzyme assay. An in vitro enzyme assay that detects ADP turnover that is directly proportional to AMPK activity. This uses naive AMPK that is activated during the assay with MK-8722. The arrangement: scale not given: direction of the effect not stated beside the values. The class given is functional. Particulars: 30 µM.

Test [4] addresses Sialic acid-binding Ig-like lectin 9 (Homo sapiens) (UniProt Q9Y336). Description: Hs-Siglec9 ALPHAscreen SOP 20170721. The arrangement: scale not given: direction of the effect not stated beside the values. The conditions noted are these: 10 µM. (In general: Bead proximity is the source of the signal in Alpha formats.)
Another test relates to Trypanosoma cruzi. Description: Trypanosoma cruzi phosphomannomutase and mannose-1-phosphate guanylyltransferase assay. The class given is functional. The arrangement: scale not given: direction of the effect not stated beside the values. Particulars: 10 µM.
The target in test [5] is T2, Arginase-2, mitochondrial (Homo sapiens) (UniProt P78540).
T2 sequence (whole entry): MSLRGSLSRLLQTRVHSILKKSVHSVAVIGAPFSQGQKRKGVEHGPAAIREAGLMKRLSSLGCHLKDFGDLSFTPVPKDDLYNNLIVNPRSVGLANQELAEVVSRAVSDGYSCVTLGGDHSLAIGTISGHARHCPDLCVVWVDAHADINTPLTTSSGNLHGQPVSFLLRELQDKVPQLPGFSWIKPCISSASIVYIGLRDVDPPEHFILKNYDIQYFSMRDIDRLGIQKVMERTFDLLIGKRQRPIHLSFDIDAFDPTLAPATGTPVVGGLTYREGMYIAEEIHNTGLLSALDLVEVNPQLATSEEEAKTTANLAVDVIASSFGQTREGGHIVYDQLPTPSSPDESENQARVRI
Description: in vitro enzyme assay to detect the production of urea directly proportional to the activity of Arginase II. The arrangement: scale not given: in the data most compounds retested in dose-response had high values. It counts as functional.

The target in test [6] is T3, Proteasome subunit beta (Trypanosoma cruzi) (UniProt O96673).
T3 sequence (whole entry): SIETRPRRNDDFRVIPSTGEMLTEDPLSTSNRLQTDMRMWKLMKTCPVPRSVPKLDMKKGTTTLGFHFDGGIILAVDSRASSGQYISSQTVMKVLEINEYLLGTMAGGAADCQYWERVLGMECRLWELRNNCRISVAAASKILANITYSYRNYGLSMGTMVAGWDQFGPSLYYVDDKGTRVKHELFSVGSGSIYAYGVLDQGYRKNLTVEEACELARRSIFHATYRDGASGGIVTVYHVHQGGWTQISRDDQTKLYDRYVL
Description: Trypanosoma cruzi proteasome chymotrypsin-like activity (TcProtChymo) assay. It counts as functional. The arrangement: scale not given: in the data most compounds retested in dose-response had high values. Particulars: 9.37 µM.

A further test is filed under the species Homo sapiens. Description: To identify inhibition of the IFN signalling (Jak-Stat) pathway via expression of an eGFP reporter gene under the control of an IFN-stimulated response element (ISRE) containing MxA promoter. The conditions noted are these: 30 µM. The arrangement: scale not given: direction of the effect not stated beside the values. The class given is functional. (In a reporter assay the amount or activity of a reporter protein is the signal.)

Test [7] deals with T4, Tyrosyl-tRNA synthetase, putative (Trypanosoma cruzi (strain CL Brener)) (UniProt Q4DSP6).
T4 sequence (whole entry): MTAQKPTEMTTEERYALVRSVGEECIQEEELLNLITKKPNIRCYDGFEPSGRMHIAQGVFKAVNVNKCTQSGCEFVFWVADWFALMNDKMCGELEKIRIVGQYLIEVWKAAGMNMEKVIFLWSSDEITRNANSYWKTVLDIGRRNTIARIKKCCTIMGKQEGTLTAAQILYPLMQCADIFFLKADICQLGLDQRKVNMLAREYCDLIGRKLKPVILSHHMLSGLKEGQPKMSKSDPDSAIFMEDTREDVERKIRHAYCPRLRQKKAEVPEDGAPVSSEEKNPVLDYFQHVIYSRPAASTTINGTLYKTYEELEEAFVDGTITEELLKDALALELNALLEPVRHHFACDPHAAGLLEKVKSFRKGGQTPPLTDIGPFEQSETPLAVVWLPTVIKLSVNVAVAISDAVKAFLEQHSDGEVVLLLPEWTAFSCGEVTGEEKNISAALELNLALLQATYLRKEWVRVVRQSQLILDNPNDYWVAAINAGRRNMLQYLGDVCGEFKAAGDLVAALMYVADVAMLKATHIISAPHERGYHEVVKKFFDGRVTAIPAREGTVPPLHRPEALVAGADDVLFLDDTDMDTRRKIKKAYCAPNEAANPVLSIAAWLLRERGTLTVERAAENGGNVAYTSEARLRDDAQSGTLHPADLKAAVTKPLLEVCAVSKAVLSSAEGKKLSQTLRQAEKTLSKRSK
Description: Trypanosoma cruzi tyrosyl tRNA synthetase (TcYRS) _High Tyrosine SOP. The class given is functional. The arrangement: scale not given: in the data most compounds retested in dose-response had high values. The conditions noted are these: 30 µM.

The target in test [8] is T4, Tyrosyl-tRNA synthetase, putative (Trypanosoma cruzi (strain CL Brener)). Description: Trypanosoma cruzi tyrosyl tRNA synthetase (TcYRS) SOP. Particulars: 30 µM. The arrangement: scale not given: direction of the effect not stated beside the values. The class given is functional.
The target of test [9] is Chromo domain-containing protein 1 (Saccharomyces cerevisiae (strain ATCC 204508 / S288c) (Baker's yeast)) (UniProt P32657). Description: ScCHD-1 Enzyme Inhibition Assay. The class given is functional. Particulars: 30 µM. The arrangement: scale not given: in the data most compounds retested in dose-response had high values.
Sequence of Chromo domain-containing protein 1 (Saccharomyces cerevisiae (strain ATCC 204508 / S288c) (Baker's yeast)) (P32657 whole entry, the tested form may be a part): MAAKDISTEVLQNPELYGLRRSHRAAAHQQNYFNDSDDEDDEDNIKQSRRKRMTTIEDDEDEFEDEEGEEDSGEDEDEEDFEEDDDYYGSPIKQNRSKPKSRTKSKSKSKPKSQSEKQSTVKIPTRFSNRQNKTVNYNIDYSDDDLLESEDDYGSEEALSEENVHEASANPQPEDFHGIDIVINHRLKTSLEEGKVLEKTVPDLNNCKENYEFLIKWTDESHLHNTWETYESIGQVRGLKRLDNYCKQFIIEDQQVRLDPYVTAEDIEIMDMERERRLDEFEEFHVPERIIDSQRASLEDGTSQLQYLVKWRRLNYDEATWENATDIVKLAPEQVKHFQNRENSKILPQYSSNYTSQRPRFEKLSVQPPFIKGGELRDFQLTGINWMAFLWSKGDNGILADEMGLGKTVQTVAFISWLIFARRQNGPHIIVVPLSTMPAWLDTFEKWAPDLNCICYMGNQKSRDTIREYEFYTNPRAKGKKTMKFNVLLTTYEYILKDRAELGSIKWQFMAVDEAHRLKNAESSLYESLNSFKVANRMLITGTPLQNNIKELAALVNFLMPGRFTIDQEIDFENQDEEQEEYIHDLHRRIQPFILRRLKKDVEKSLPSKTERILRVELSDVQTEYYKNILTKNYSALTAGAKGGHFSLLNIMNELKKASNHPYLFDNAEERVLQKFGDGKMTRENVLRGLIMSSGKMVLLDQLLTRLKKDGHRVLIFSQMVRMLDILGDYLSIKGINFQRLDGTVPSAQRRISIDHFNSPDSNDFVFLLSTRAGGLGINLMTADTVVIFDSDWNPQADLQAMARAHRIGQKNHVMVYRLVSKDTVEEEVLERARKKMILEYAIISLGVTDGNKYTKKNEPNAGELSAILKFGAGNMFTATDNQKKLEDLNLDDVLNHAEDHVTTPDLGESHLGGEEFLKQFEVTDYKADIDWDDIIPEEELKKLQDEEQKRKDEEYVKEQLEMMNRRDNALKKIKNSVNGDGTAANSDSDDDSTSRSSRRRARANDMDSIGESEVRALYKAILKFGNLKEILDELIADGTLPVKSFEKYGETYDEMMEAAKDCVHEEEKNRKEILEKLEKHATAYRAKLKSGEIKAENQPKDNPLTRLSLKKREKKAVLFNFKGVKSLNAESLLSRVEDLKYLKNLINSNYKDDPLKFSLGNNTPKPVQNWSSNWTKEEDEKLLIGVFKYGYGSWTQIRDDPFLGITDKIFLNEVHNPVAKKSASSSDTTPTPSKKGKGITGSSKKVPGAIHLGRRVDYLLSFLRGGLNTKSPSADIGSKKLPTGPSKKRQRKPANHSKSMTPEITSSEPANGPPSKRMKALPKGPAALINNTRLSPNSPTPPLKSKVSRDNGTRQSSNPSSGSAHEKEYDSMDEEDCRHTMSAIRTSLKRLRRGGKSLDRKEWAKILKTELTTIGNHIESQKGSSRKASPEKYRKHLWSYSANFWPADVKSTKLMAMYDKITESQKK
Test [10] has as its target T5, Methionyl-tRNA synthetase, putative (Leishmania donovani (strain BPK282A1)) (UniProt E9BF75).
T5 sequence (whole entry): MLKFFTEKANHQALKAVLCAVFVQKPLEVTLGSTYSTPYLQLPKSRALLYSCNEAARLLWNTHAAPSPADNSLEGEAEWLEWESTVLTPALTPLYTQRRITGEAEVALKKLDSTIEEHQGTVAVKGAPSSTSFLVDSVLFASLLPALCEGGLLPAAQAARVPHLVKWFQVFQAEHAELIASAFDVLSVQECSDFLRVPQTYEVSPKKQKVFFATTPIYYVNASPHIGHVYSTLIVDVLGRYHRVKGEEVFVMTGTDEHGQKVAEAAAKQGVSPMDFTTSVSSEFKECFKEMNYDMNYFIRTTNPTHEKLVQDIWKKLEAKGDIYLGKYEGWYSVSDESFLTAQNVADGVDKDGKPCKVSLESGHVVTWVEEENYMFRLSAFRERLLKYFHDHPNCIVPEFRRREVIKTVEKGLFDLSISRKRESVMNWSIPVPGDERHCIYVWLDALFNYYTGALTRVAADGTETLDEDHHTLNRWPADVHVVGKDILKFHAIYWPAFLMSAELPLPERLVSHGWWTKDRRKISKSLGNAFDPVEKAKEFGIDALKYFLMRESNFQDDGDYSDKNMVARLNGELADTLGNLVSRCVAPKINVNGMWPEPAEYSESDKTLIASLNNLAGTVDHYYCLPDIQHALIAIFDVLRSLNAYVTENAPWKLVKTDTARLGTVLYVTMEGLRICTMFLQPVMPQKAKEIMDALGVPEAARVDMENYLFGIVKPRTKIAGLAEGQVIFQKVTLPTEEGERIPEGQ
Description: Leishmania donovani Methionine tRNA synthetase (LdMetRS):v7. Dose response assay. It counts as functional. The arrangement: conc 80 nM, time 150 minutes.

Sequence of Protein translocase subunit SecA (Escherichia coli (strain K12)) (P10408 whole entry): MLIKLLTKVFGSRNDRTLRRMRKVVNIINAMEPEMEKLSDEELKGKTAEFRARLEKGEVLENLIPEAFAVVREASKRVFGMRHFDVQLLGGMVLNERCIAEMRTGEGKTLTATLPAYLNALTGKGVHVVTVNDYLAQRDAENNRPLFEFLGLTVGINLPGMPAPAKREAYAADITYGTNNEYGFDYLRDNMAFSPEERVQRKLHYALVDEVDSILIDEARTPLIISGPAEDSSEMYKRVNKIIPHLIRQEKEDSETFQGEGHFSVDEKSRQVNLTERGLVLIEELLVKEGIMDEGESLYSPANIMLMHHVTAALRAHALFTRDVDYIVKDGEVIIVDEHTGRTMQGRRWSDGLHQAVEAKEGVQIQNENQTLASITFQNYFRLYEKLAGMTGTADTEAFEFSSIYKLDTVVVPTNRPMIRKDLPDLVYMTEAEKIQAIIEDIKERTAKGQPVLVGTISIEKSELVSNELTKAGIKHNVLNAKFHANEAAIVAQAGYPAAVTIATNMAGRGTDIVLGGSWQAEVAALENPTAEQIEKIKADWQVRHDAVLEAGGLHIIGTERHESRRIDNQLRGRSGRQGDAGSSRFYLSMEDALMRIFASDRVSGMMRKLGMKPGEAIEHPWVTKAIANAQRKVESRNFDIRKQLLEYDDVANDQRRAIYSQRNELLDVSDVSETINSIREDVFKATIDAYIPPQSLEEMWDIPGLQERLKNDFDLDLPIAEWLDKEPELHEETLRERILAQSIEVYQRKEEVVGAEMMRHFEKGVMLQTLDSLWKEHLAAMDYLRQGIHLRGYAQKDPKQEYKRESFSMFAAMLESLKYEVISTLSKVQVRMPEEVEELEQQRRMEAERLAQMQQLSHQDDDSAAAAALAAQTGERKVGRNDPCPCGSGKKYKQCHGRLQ
Sequence of Sialic acid-binding Ig-like lectin 9 (Homo sapiens) (Q9Y336 whole entry): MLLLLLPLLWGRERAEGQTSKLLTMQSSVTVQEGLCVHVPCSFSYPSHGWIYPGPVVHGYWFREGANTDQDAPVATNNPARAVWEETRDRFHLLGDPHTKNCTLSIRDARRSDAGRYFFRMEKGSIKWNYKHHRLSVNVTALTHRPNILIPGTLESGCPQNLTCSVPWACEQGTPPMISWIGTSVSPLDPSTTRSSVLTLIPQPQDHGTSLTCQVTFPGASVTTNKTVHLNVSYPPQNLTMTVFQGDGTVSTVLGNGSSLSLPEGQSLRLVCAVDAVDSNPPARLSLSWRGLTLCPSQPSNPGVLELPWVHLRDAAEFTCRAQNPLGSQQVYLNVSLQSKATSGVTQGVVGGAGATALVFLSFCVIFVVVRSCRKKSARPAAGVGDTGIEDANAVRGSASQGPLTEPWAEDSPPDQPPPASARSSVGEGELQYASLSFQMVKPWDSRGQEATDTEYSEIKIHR

Consider `CSCC(=O)N1CCCC1c1noc(C2CC2)n1` (configuration not stated), for which the Percent Effect in [1] is -5.16%; in test [2], 10.7%; in test [3], -6.47%; in test [4], 12.3%; in the test with Trypanosoma cruzi, 4.97%; in [5] (30 µM), 4.87%. The Percent Effect in [5] (33.3 µM) is 29.2%; in [6] it was -1.92%; in the test filed under Homo sapiens, 4.6%; in [7] it was 0.546%; in test [8], 11.1%; in test [9], -16.6%.
Take `Cc1nnc(NCC2(c3ccc(Cl)cc3Cl)CCOCC2)c(C#N)c1C`: the PXC50 in [10] (MAX_EFFECT 33.25415677) and in test [10] (MAX_EFFECT 41.72535211) was less than 4 each time. In addition, the Percent Effect in test [1] was -4%; in test [2] it was 0%; in test [3], -11.6%; in [4], 42.2%; in the test on Trypanosoma cruzi, 12.2%; in test [5] (33.3 µM), 1.91%. For the same molecule, the Percent Effect is 8.97% in test [6]; 10.4% in the test filed under Homo sapiens; 5.82% in [7]; 2.44% in test [8]; -12.2% in [9].
On to `O=C1CC(c2ccsc2)c2c(n(C3CCOCC3)[nH]c2=O)N1` (configuration not stated), for which the Percent Effect in [1] is -5.06%; in [2], -30.7%; in [3] it was -12.7%; in test [4] it was 0.762%; in the test on Trypanosoma cruzi it was 2.36%; in test [5] (30 µM) it was 2.7%. Moreover, the Percent Effect in test [5] (33.3 µM) was 2.64%; in [6], 16.4%; in the test filed under Homo sapiens, 1.56%; in test [7], 6.35%; in [8], 15.4%; in [9], -7.86%.
